ELG1 repair inh = ELG1-dependent DNA repair inhibition; HEK293T ELG1-luciferase reporter, luminescence, 16 h; DNA damage induced by 5-fluorouridine; Potency, µM (highest dose often 46.1 µM), without a hit: top-dose activity change, negative = inhibition, hits mostly inhibitors; 2.3% of 330,000 active; AID 504467; also: potency is read from the fitted curve at half-maximal effect; nearly all actives have a fitted effect of over 55% in size
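DMSO vehicle served as the neutral condition. Each well held 2,000 cells given 5-fluorouridine plus compound; after 16 hr at 37 °C/5% CO2, ONE-Glo was added and luciferase measured 30 min later.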
Coupling enz = coupling enzyme interference in Giardia aldolase counter-screen; coupling enzyme system counterscreen, AmpLite Red fluorescence; activity change, negative = inhibition, % at 58.2 µM, hits read low; 0.67% of 290,000 active; AID 2472; in the data active = activity change below about -30%
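Counterscreen lacking aldolase: glyceraldehyde-3-phosphate coupling-enzyme reagent preincubated 10 min at RT with compound (at 57.5 uM final), then substrate/coupling system with AmpLite Red added; fluorescence read at 525/598 nm after 20 min RT.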
RORgamma inh = ROR gamma (mouse) transcription inhibition; P51450; Drosophila S2 Gal4-RORgamma UAS-luciferase reporter, 20 h; Potency, µM (series often up to 53.6 µM), inactives show at the top dose activity change, negative = inhibition, usual class: inhibitors; 5.4% of 310,000 active; AID 2551; also: potency is read from the fitted curve at half-maximal effect; nearly all actives have a fitted effect of over 60% in size
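Stably transfected Drosophila Schneider cells are the test system, with ROR gamma fused to Gal4 and luciferase under UAS control; luminescence is read after 20 hr of 700 uM copper sulfate induction at ambient temperature.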
TSHR antagonist = antagonists of human thyroid stimulating hormone receptor; TSHR-expressing cells, TSH-stimulated cAMP HTRF, 2 h; hits give low values; activity change, negative = inhibition, % at 11.5 µM; 0.2% of 330,000 active; P16473; AID 504810;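 active = activity change below a set negative limit, meaning inhibition stronger than a set level, cut at about -70% in these data; inconclusive = activity change between two set negative limits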
Target sequence (P16473 whole entry, looked up): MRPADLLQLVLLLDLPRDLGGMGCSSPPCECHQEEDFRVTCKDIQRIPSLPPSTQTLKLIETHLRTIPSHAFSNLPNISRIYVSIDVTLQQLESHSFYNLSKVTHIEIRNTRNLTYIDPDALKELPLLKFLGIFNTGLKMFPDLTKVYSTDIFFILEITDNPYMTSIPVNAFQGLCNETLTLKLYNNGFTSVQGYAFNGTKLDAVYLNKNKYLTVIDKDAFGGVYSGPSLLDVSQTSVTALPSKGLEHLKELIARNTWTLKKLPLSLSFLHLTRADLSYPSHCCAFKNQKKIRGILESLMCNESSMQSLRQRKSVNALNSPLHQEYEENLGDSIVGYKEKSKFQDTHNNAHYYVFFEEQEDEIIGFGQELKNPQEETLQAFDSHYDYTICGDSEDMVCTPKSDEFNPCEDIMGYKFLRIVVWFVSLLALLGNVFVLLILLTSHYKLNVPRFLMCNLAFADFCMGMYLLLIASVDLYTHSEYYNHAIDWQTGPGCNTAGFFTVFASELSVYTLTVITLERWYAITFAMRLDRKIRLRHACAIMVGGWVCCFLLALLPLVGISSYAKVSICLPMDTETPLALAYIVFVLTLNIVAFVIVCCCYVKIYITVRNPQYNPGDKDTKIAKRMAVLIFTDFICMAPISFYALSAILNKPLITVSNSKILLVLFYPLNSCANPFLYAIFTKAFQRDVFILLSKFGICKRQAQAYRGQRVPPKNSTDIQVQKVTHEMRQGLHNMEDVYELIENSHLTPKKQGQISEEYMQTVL
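Freshly harvested TSHR cells receive pin-tooled compound, then EC80 TSH at 4nM final. After 2 hours at 37 deg C, antibody in lysis buffer and cAMP-d2 are added; 30 minutes at ambient temperature precede the HTRF read.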
VP16 counter = inhibits Gal4-VP16 luciferase reporter, ROR gamma counter-screen | Drosophila S2 Gal4-VP16 UAS-luciferase, luminescence, 20 h | Potency, µM (titrated, usually from 53.6 µM), without a hit: top-dose activity, negative = inhibition, hits mostly inhibitors | 3.5% of 310,000 active | AID 2546;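 also: Gal4-VP16 expression switched on by copper sulfate through the metallothionein promoter; potency is read from the fitted curve at half-maximal effect; nearly all actives have a fitted effect of over 50% in size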
Active calls of the source: *; ? = inconclusive; . = not tested or not shown; [ ] = remark or other dose. Compounds with a hit are over-represented: about 8% of the library has one in this group of screens. Unless noted, calls follow the shape of the dose curve; as a rule, active = well fitted curve in the direction sought with a large enough effect; inconclusive = small, poorly fitted or top-dose-only effect, or another doubt; inactive = no such curve, though single readings can be large; an effect the other way counts as inactive or inconclusive. % is scaled to controls: 0 for no effect and ±100 for the full control effect.

SMILES	ELG1 repair inh	Coupling enz	RORgamma inh	TSHR antagonist	VP16 counter
S=C(NCCN1CCOCC1)N/N=C/c1c2ccccc2cc2ccccc12	?	-0.4	?	11.0	?
COc1ccccc1C(=O)NCC(=O)NCCC(c1ccccc1)c1ccccc1	-0.2%	.	.	-7.4	.
O=C(O)c1cccc(NS(=O)(=O)c2ccc3c(c2)C(=O)c2ccccc2C3=O)c1	-10.0%	4.0	19.3%	2.2	-7.7%
NCC(=O)N[C@@H](CCCN=C(N)N)C(=O)NCC(=O)N[C@@H](CC(=O)O)C(=O)N[C@@H](CO)C(=O)N1CCC[C@H]1C(=O)O	.	-1.9	3.2%	.	2.8%
CCNC(=S)N/N=C/c1ccc(OCCOc2ccccc2C)cc1	19.4%	2.2	4.47µM*	-6.3	10µM*
CC(C)(C)NC(=S)NCC1CC1	-22.8%	-1.2	7.08µM*	-3.3	?
Cc1ccc(C(=O)N(Nc2nc3ccccc3s2)C(=O)c2ccc(C)cc2)cc1	26.4%	-0.1	8.91µM*	19.8	11.2µM*
CC(C)N(C(=S)Nc1cc(S(=O)(=O)N2CCOCC2)ccc1Cl)c1ccccc1	?	3.8	1.7%	3.6	-4.1%
COc1ccc(-c2cc(=O)oc3cc(O)ccc23)cc1	?	6.9	26.0%	3.7	-7.1%
CNC1=C(Br)C(=O)c2ccncc2C1=O	.	-14.8	2.24µM*	.	5.62µM*
COc1ccc(CC(=O)NCc2ccccc2)cc1	-2.6%	-0.1	33.6%	-5.3	8.4%
O=[N+]([O-])c1ccc(COc2cccc(CNc3ccc(F)cc3)c2)cc1	12.6%	-8.7	22.8%	-41.0	4.7%
Cc1ccc(C2CC(=O)Oc3ccc(O)cc32)cc1 (stereo not given)	.	-2.3	13.0%[96.6 µM]	.	-1.2%[96.6 µM]
COc1ccc(N2CCN(C(=O)COc3ccc(S(=O)(=O)N4CCOCC4)cc3C)CC2)cc1	-1.6%	0.0	?	-11.2	6.0%
Cc1onc(-c2c(Cl)cccc2Cl)c1C(=O)OCC(=O)c1ccccc1	1.3%	-3.4	-14.6%	-7.2	-0.6%
COc1ccc(CCNC(=O)c2ccc3c(c2)N(Cc2ccc(F)cc2)CCS3)cc1OC	25.9µM*	-4.7	-8.2%	-4.4	2.8%
c1ccc(CN2CCC(Nc3ncnc4sccc34)CC2)cc1	6.51µM*	0.0	?	-13.5	?
Cc1ccc(Cn2ncc3c(NN)ncnc32)cc1	?	0.4	12.6µM*	2.9	?
Cc1ccc(-c2cn3c(n2)CCCC3)cc1	-14.1%	2.2	8.91µM*	4.3	?
CC1(C)O[C@@H](CC(=O)O)[C@]23CO[C@H](C(=O)[C@]4(C)C2CC[C@@]2(C)[C@H](c5ccoc5)OC(=O)C5O[C@]524)[C@@H]13 (stereo not given in full)	14.6%	.	.	3.6	.
CC(C)Cc1nc2oc3c(NCc4cccnc4)ncnc3c2c2c1CCC2	?	-0.2	16.7%	-14.4	-8.7%
COc1ccc(NC2CCCN(C(=O)c3c(C)noc3C)C2)cc1 (stereo not given)	-3.0%	-1.1	9.9%	-5.4	-3.3%
C=C1C2=CC(=O)OC(c3ccoc3)[C@]2(C)CCC1[C@]1(C)C=CC(=O)C(C)(C)C1CC(=O)OC (stereo not given in full)	.	-2.8	34.2%	.	-6.5%
CC(C)C[C@H](NC(=O)c1nc[nH]c1C(=O)N[C@@H](CC(C)C)C(=O)OC(C)(C)C)C(=O)OCc1ccccc1	-18.8%	-14.2	5.01µM*	2.2	7.08µM*
S=C(NCc1ccncc1)Nc1ccc(Cl)cc1Cl	16.4µM*	0.7	7.6%	9.9	-18.6%
CC(=O)c1ccc(S(=O)(=O)Nc2c(C)nn(C)c2C)cc1	2.1%	.	.	7.6	.
O=C(c1ccco1)N1CCN(C(=O)c2cn(-c3ccccc3)nc2-c2ccccc2)CC1	?	.	.	0.3	.
Cc1ccc(NC(=O)c2sc3nc(N4CCOCC4)c4c(c3c2N)CC(C)(C)OC4)cc1	?	0.1	-0.5%	-27.5	-11.2%
O=C1S/C(=C\c2ccc(N3CCOCC3)o2)C(=O)N1c1ccccc1	?	-43.3*	-91.4%	-0.4	?
COc1ccc(CCN2CC(C#N)=C3c4cc(OC)c(OC)cc4CCN3C2)cc1OC	20.6µM*	0.4	16.4%	-1.5	3.7%

Compound activity: PubChem, National Center for Advancing Translational Sciences (NCATS)
